# Most compounds without a hit are left out; they make up all but 5.9% or so of the library.
# RORg inh = qHTS for inhibitors of ROR gamma transcriptional activity. Nuclear receptor ROR-gamma (Mus musculus), P51450. Potency, µM (doses to about 53.6 µM), inactives show top-dose activity change, negative = inhibition, actives largely listed as inhibitors. actives 5.4% (n = 310,000). Drosophila S2 Gal4-RORgamma UAS-luciferase reporter, 20 h. AID 2551, 2010; note: % is set by controls: 0 for no effect and ±100 for the full control effect; nearly all actives have a fitted effect of over 60% in size
# Target sequence (P51450 whole entry, looked up, the tested form may be a part): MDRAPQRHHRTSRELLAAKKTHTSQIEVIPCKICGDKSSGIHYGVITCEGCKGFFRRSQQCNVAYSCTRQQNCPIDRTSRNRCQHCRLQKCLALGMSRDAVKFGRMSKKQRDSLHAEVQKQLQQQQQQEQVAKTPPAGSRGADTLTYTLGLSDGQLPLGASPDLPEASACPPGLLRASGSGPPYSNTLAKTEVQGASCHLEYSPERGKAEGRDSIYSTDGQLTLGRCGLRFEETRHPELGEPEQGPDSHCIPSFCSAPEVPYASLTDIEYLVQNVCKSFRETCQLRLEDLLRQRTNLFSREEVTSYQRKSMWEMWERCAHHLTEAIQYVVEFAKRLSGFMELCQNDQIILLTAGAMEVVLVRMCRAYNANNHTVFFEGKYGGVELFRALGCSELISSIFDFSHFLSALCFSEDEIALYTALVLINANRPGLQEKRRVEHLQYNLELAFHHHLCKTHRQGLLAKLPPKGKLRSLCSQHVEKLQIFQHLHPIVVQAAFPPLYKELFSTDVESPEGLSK
#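 Drosophila Schneider cells stably carrying a metallothionein-driven Gal4 DBD–ROR gamma fusion and a UAS-Photinus luciferase reporter were exposed to compound for 1 hr, then induced with copper sulfate (700 uM final) for 20 hr at ambient temperature before luminescence reading.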
# HEK293 tox = qHTS of GLP-1 Receptor Inverse Agonists: Cytotox Screen; HEK293 cAMP-luciferase reporter cells, luminescence, 24 h; Potency, µM (series often up to 38.3 µM), for the others: at the highest dose activity change, negative = inhibition, usual class: inhibitors; actives 0.13% (n = 410,000);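 note: loss of luciferase light is scored as toxicity; % is set by controls: 0 for no effect and ±100 for the full control effect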
#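 Step one: seed cells (200 cells/uL, DMEM with 10% Nu serum, 1% pen-strep). Step two: 12-hour incubation at 37 deg C. Step three: pin 23 nL compound, incubate 24 hr. Step four: add luciferase reagent, read luminescence 12 min later.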
# GLP1R ag = qHTS of GLP-1 Receptor Agonists; Glucagon-like peptide 1 receptor (Homo sapiens), P43220; HEK293 GLP-1R CRE-luciferase, luminescence, 4-6 h; cells express a hypersensitive GLP-1R form; Potency, µM (doses to about 45.6 µM), for inactives: at the highest dose activation, actives largely listed as activators; actives 0.007% (n = 380,000); note: % of control where 0% means no effect
# GLP-1R inv ag = qHTS of GLP-1 Receptor Inverse Agonists (Inhibition Mode); Glucagon-like peptide 1 receptor (Homo sapiens), P43220; HEK293 GLP-1R CRE-luciferase, luminescence, 24 h; GLP-1R form is constitutively active; Potency, µM (series often up to 38.3 µM), for inactives: at the top dose activity change, negative = inhibition, actives largely listed as inhibitors; actives 1.6% (n = 410,000); AID 624417, 2012; note: % is set by controls: 0 for no effect and ±100 for the full control effect; nearly all actives have a fitted effect of over 55% in size
#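 Inverse agonists were sought by their lowering of basal cAMP reporter luciferase output in HEK293 cells stably carrying constitutively active human GLP-1R, after 24 h compound treatment.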
# VP16 counter = VP16 counterscreen qHTS for inhibitors of ROR gamma transcriptional activity. Potency, µM (top dose mostly 53.6 µM), without a hit: top-dose activity, negative = inhibition, hits mostly inhibitors. Drosophila S2 Gal4-VP16 UAS-luciferase, luminescence, 20 h. actives 3.5% (n = 310,000);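 note: Gal4-VP16 expression switched on by copper sulfate through the metallothionein promoter; % is set by controls: 0 for no effect and ±100 for the full control effect; nearly all actives have a fitted effect of over 50% in size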
# Starred values were filed as active, the others as inactive; u = inconclusive; x = not tested or not shown; [ ] = another dose, or the depositor's remark. Calls come from the whole dose curve; as a rule, active = well fitted curve in the direction sought with a large enough effect; inconclusive = small, poorly fitted or top-dose-only effect, or another doubt; inactive = no such curve, though single readings can be large; an effect the other way counts as inactive or inconclusive. Potency is the fitted concentration of half-maximal effect.
SMILES,RORg inh,HEK293 tox,GLP1R ag,GLP-1R inv ag,VP16 counter
O=c1cc(-c2ccc(O)c(O)c2)oc2ccccc12,3.16µM*,x,x,x,1.0%
Oc1ccc(-c2csc(Nc3ccccn3)n2)cc1O,5.62µM*,u,0.7%,-10.0%,6.31µM*
COc1ccc(OC/C(O)=C(\C#N)c2nc3ccccc3[nH]2)cc1,-35.6%,64.9%,-2.1%,16.4%,-1.9%
Cc1nc(N2CCOCC2)c2oc3ccccc3c2n1,-23.2%,25.9%,6.0%,9.7%,-3.2%
COc1ccc(C(=O)N(CCc2ccccc2)Cc2ccccc2)c(OC)n1,14.3%,6.7%,15.1%,5.62µM*,-1.4%
Cc1ccc(CCNC(=O)c2c(C)nn(-c3ccc(F)cc3)c2-n2cccc2)cc1,x,-23.2%,24.5%,6.31µM*,x
COc1ccc2nc(C)cc(SCC(=O)NNC(=O)COc3ccccc3)c2c1,12.0%,-2.8%,-1.0%,-2.8%,-1.1%
COc1ccc(-c2cn[nH]c2-c2ccc(OCc3ccccc3)cc2O)cc1,6.31µM*,u,1.9%,3.55µM*,u
Cc1cc(C(=O)c2ccccc2)c(NC(=O)CCl)s1,-11.9%[10 µM],-7.4%,1.9%,15.7%,-99.1%
COc1ccc(-c2cn3cc(C)ccc3n2)cc1Br,u,0.7%,6.1%,u,7.08µM*
CS(=O)(=O)c1nc2ccccc2n1Cc1ccccc1,-0.2%,-10.8%,-0.7%,-23.9%,-0.3%
CC[C@@H]1Cn2c(c3nc(-c4cc(Cl)cc(Cl)c4Cl)nc-3n(C)c2=O)N1,8.91µM*,x,x,x,u
O=C(c1ccccc1)c1cc([N+](=O)[O-])ccc1N1CCOCC1,-6.8%,11.2µM*,u,u,-1.6%
Cc1cc(/C=C2\Sc3ccccc3N2C)cc(C)[n+]1CC1CCCO1 (configuration not stated),2.82µM*,u,0.1%,u,2µM*
Cn1nc(C(C)(C)C)cc1C(=O)NCc1ccc(N2CCCC2=O)cc1,u,7.0%,0.4%,3.3%,0.562µM*
c1ccc(-n2ncc3c(N4CCCCC4)ncnc32)cc1,5.01µM*,3.9%,-5.3%,3.98µM*,5.62µM*
C#CC[N+](C)(C)CCCCCCCCCC,u,u,-6.1%,u,-2.8%
CCc1ccc(C(N)=S)cc1,11.2µM*,u,2.8%,u,-16.9%
CCOC(=O)C[C@@H](C(=O)OCC)[C@@H]1CCCCC1=O,23.2%[10 µM],x,x,x,-1.0%[10 µM]
O=C(/C=C/c1ccc(Cl)cc1)Nc1nccs1,8.91µM*,4.2%,-5.1%,-0.9%,-5.2%
CCN(CC)S(=O)(=O)c1ccc(C(=O)Nc2nc3c(Cl)cc(Cl)cc3s2)cc1,x,-3.3%,-5.4%,-10.9%,x
CC(=O)N=c1sc2nc3ccccc3nc2n1N(C(C)=O)C(C)=O,10µM*,5.0%,0.4%,-3.2%,u
O=C(c1ccccc1)N1CCN(c2nc3ccc([N+](=O)[O-])cc3s2)CC1,u,-14.0%,0.0%,u,8.91µM*
CCCc1nc2ccccc2n1Cc1ccccc1OC,6.31µM*,-15.6%,8.3%,u,u
CCn1c(=O)c(C(=O)NCc2ccccc2)c(O)c2ccccc21,u,13.2%,-9.0%,-8.8%,15.8µM*
SMILES,RORg inh,HEK293 tox,GLP1R ag,GLP-1R inv ag,VP16 counter
O=C(NNc1nc(-c2ccc(F)cc2)cs1)c1ccccc1,5.01µM*,u,3.0%,u,u
Cc1ccc(C(=O)c2ccc([N+](=O)[O-])cc2)cc1,-25.2%,8.4%,-0.2%,6.0%,-8.3%
O=C(N/N=C(\c1ccccc1)c1cccnc1)c1ccc(O)cc1,11.9%,-9.5%,7.8%,20.8%,6.7%
COc1ccc(N2CCN(C(=O)CSc3nnc(-c4cccnc4)n3-c3ccccc3)CC2)cc1,27.7%,7.9%,1.6%,11.2µM*,11.5%
CSCC[C@H](C=O)NC(=O)[C@H](CC(C)C)NC(=O)[C@H](CC(C)C)NC(C)=O,11.2µM*,x,x,x,-2.0%
O=[N+]([O-])c1c(C(Cl)Cl)nn(-c2ccccc2)c1N1CCCC1,7.08µM*,-8.1%,5.5%,6.3%,u
COc1ccc(N2CCN(c3nc4ccccc4n3CC(=O)c3ccccc3)CC2)cc1,u,-2.8%,-3.1%,-7.9%,5.9%
CCCCC/C=C\C[C@@H]1O[C@H]1/C=C/C(O)C/C=C\CCCC(=O)O (some centres not stated),20.0%,x,x,x,-0.2%
Cc1nc(N2CCOCC2)c2nc(-c3ccccc3)n(CC(C)(C)CN(C)C)c2n1,-37.4%,x,x,x,5.8%
Cc1cc([N+](=O)[O-])nn1CC(=O)NNC(=S)Nc1ccc(F)cc1,14.1µM*,-1.9%,-0.7%,23.0%,u
CCc1nnc(N/N=C/c2ccc(-c3ccc([N+](=O)[O-])cc3)o2)n1N,3.55µM*,-15.2%,6.0%,34.9%,u
COc1ccc(C(=O)NCC(=O)OCc2cccc(Br)c2)cc1,3.5%,2.5%,1.1%,6.5%,1.5%
COc1ccc(N2C(=O)CC(Sc3nnc(-c4ccccc4)o3)C2=O)cc1 (configuration not stated),5.62µM*,-2.4%,-8.6%,-3.0%,u
CCN(c1cccc(C)c1)S(=O)(=O)c1c(C)nc2sc(C)cn2c1=O,x,-0.7%,x,0.0%,x
Cc1cc(C)cc(CC(Cc2nc3ccccc3[nH]2)c2nc3ccccc3[nH]2)c1 (configuration not stated),11.2µM*,u,-26.4%,u,11.2µM*
O=C(Nc1ccc(F)cc1)Nc1csc2c1CCCC2,x,-3.7%,x,u,x
COc1ccc(/C=C/C(=O)c2cc(F)ccc2OC(=O)c2ccccc2)cc1OC,x,-27.7%,-0.3%,u,x
